{"source": "PubChem BioAssay"}
{"assay": "compound effects on differentiated 3T3-L1 adipocyte viability – cell-based, 3T3-L1 adipocytes, calcein-AM fluorescence, 48 h, basal, profiling panel (AID 1163)", "settings": "3T3-L1 adipocytes viability, higher = more signal"}
{"smiles": "O=C(NCc1ccccc1)[C@@]1(Cc2ccccc2)COC(c2ccc(OCCCO)cc2)=N1", "z-score": -2.05}
{"smiles": "C=C(CCCC)/C(=C/C[C@@H](OC(=O)c1ccncc1)c1ccc(CO)o1)c1cnc2ccccc2c1", "z-score": 0.282}
{"smiles": "O=C1C2C=CC(C(O)C#Cc3ccccc3)N(Nc3ccccc3)C2C(=O)N1c1ccccc1", "note": "(stereo not given)", "z-score": -1.26}
{"smiles": "CCCC=C(CCC)[C@@H](NC(=O)c1ccc(C(F)(F)F)cc1)c1ccccc1", "z-score": 0.0679}
{"smiles": "COc1ccc(NN2C(C(O)c3cc(OC)c(OC)c(OC)c3)C=CC3C(=O)N(C4CCCCC4)C(=O)C32)cc1", "note": "(stereo not given)", "z-score": -1.42}
{"smiles": "C#CCCCON=C1C[C@@H](O)[C@@H](O)[C@@H]2[C@@H]3C(=O)N(Cc4ccc5c(c4)OCO5)C(=O)[C@@H]3CC[C@@H]12", "z-score": -1.2}
{"smiles": "COC(=O)C1=CC(c2ccc(CO)cc2)=CC(c2cccs2)N(Cc2cccc(OC(F)(F)F)c2)C=C1C(=O)OC", "note": "(stereo not given)", "z-score": 0.531}
{"smiles": "O=C1O[C@H](c2ccccc2)[C@H](c2ccccc2)N2[C@H]1[C@@H](C(=O)NC[C@H](O)c1ccccc1)[C@]1(C(=O)Nc3ccc(C#CC4=CCCCC4)cc31)[C@H]2c1ccc(OCCO)cc1", "z-score": -0.405}
{"smiles": "CC[C@H]1C2=C3C(CC[C@H]4C(OC)OC[C@](C)([C@@H]34)N(C(=O)OC(C)(C)C)C2)C(CO)C1CO", "note": "(stereo not given in full)", "z-score": 0.561}
{"assay": "compound effects on hepatocellular carcinoma cell viability – HepG2, calcein-AM fluorescence, 48 h, basal, profiling panel (AID 1164)", "settings": "higher = more signal"}
{"smiles": "COC(=O)Cn1c(C(=O)N2CCCC2)cc2c1C[C@H]1CN(C(=O)c3ccccc3)[C@@](Cc3ccccc3)(C(=O)OC)[C@@H]21", "z-score": 0.513}
{"smiles": "O=C1C[C@@](C(=O)NCCN2CCOCC2)(c2ccc([N+](=O)[O-])cc2)[C@@H](c2ccc(CO)cc2)N1C1CCCCC1", "z-score": 0.339}
{"smiles": "CC(=O)NCCCC[C@@H]1NC(=O)[C@H]2C[C@@H](C(=O)NCCCCCCN(C)C)[C@@H](c3cccc(OCCO)c3)N2C1=O", "z-score": 0.344}
{"smiles": "CC(C)(C)OC(=O)CC[C@]1(C(=O)N2CCCCC2)N=C(c2ccc(OCCCO)cc2)O[C@H]1c1ccccc1", "z-score": 1.01}
{"smiles": "CC(=O)NCCCC[C@@H]1NC(=O)[C@H]2C[C@@H](C(=O)NCCCCCCN(C)C)[C@@H](c3ccc(O)cc3)N2C1=O", "z-score": -1.23}
{"smiles": "O=C1C2C=CC(C(O)Cc3ccccc3)N(Nc3ccc([N+](=O)[O-])cc3)C2C(=O)N1c1ccccc1", "note": "(stereo not given)", "z-score": 0.0181}
{"smiles": "C=C(COC)C(=O)CC[C@H](OC(=O)c1ccccc1-c1ccccc1C(=O)O)c1cccc(OCCO)c1", "z-score": -2.08}
{"smiles": "C=CC[C@@]1(C(=O)NCC(O)CO)N=C(c2ccc(OCCCO)cc2)O[C@@H]1c1ccccc1CN=[N+]=[N-]", "note": "(stereo not given in full)", "z-score": 0.816}
{"smiles": "O=C(CS)NCCCCCCNC(=O)[C@@H]1C[C@@H]2C(=O)N[C@@H](Cc3ccccc3)C(=O)N2[C@@H]1c1ccc(O)cc1", "z-score": -0.963}
{"smiles": "C=CC[C@]1(C(=O)N2CCCCC2)N=C(c2ccc(OCCCO)cc2)O[C@H]1c1ccccc1N=[N+]=[N-]", "z-score": -0.715}
{"smiles": "COC(=O)[C@@]1(Cc2ccc(OC)cc2)[C@H]2c3cc(C(=O)N(C)C)n(Cc4ccc(C)c(F)c4F)c3C[C@H]2CN1C(=O)c1ccccc1", "z-score": -1.15}
{"smiles": "[N-]=[N+]=NCc1ccccc1C[C@]1(C(=O)N2CCCCC2)N=C(c2ccc(OCCCO)cc2)O[C@H]1c1ccccc1CN=[N+]=[N-]", "z-score": -0.503}
{"smiles": "CC(C)[Si](OCC[C@H]1O[C@]2(C(=O)N(Cc3ccccc3)c3ccccc32)[C@@H](C)[C@@H]1[Si](C)(C)O)(C(C)C)C(C)C", "z-score": 0.35}
{"smiles": "C=CCC(OC(C)=O)[C@@H]1[C@@H](N(Cc2ccc(-c3cccc(C(F)(F)F)c3)o2)C(=O)Cc2ccc(F)cc2)c2cc(OCCCO)ccc2N1C(=O)c1ccc(-c2ccccc2)cc1", "note": "(stereo not given in full)", "z-score": 0.536}
{"smiles": "C=C[C@H](OC)[C@@H](OC(=O)Nc1ccc(SC)cc1)c1ccc(O)c(F)c1", "z-score": -0.14}
{"smiles": "O=C1O[C@H](c2ccccc2)[C@H](c2ccccc2)N2[C@H]1[C@@H](C(=O)NC[C@H](O)c1ccccc1)[C@]1(C(=O)Nc3ccc(C#CC4(O)CCCCCC4)cc31)[C@H]2c1ccc(OCCO)cc1", "z-score": 0.643}
{"smiles": "CC(C)C[C@@H]1NC(=O)[C@H](CC(C)C)NC(=O)[C@@]23C(=O)N[C@@H](Cc4ccccc4)C2[C@H](C)[C@@]2(C)O[C@H]2C3/C=C/CC/C=C/CNC1=O", "note": "(stereo not given in full)", "z-score": -0.766}
{"smiles": "O=C1NC(=O)C2C1C=CC(C(O)C=Cc1ccc([N+](=O)[O-])cc1)N2Nc1ccccn1", "note": "(stereo not given)", "z-score": 0.324}
{"smiles": "NC(=O)NCC#Cc1ccc2c(c1)[C@]1(C(=O)N2)[C@H](C(N)=O)[C@H]2C(=O)O[C@H](c3ccccc3)[C@H](c3ccccc3)N2[C@@H]1c1ccccc1OCCO", "z-score": -0.945}
{"smiles": "CCOC(=O)C[C@H]1[C@H](OC(=O)c2cc3ccccc3oc2=O)[C@@H](NC(=O)C2CCCCC2)c2cc(OCCCO)ccc2N1C(=O)c1ccc2ccccc2n1", "z-score": 0.312}
{"smiles": "COc1cc2c(cc1OC)CN(C(=O)[C@H]1[C@@H]3C(=O)O[C@@H](c4ccccc4)[C@@H](c4ccccc4)N3[C@@H](c3ccc(O)cc3)[C@]13C(=O)Nc1ccc(C#CC4(O)CCCCCC4)cc13)CC2", "z-score": -0.155}
{"smiles": "O=C1OCCC/C=C\\[C@H]2OC34C=CCN(CCN5CCOCC5)C(=O)[C@H]3N(CCCCCO)C(=O)[C@@H]4C12", "note": "(stereo not given in full)", "z-score": -0.123}
{"smiles": "C[N+](C)(C)CCCCNC(=O)[C@H]1C[C@H]2C(=O)NCC(=O)N2[C@H]1c1cccc(OCCO)c1", "z-score": -0.347}
{"smiles": "O=C1C[C@@](C(=O)NC2CC2)(c2ccc([N+](=O)[O-])cc2)[C@@H](c2ccc(CO)cc2I)N1CC12CC3CC(CC(C3)C1)C2", "z-score": -5.04}
{"smiles": "C=C(CCCC)/C(=C/C[C@@H](OC(=O)c1ccncc1)c1cccc(OCCO)c1)c1cc(C(=O)OC)ccc1OC", "z-score": 0.872}
{"smiles": "Cc1ccc(S[C@]2(C(=O)NCCCN(C)C)CC(=O)N(Cc3ccccc3)[C@@H]2c2ccc(CO)cc2I)cc1", "z-score": 0.914}
{"smiles": "O=C1O[C@H](c2ccccc2)[C@H](c2ccccc2)N2[C@H]1[C@@H](C(=O)Nc1nc3ccccc3s1)[C@]1(C(=O)Nc3ccc(C#CC4(O)CCCCCC4)cc31)[C@H]2c1ccc(O)cc1", "z-score": -0.0827}
{"smiles": "O=C(NCc1ccccc1)[C@@]1(Cc2ccccc2)COC(c2ccc(OCCCO)cc2)=N1", "z-score": -2.78}
{"smiles": "C=C(CCCC)/C(=C/C[C@@H](OC(=O)c1ccncc1)c1ccc(CO)o1)c1cnc2ccccc2c1", "z-score": -0.284}
{"smiles": "O=C1C2C=CC(C(O)C#Cc3ccccc3)N(Nc3ccccc3)C2C(=O)N1c1ccccc1", "note": "(stereo not given)", "z-score": -0.374}
{"smiles": "CCCC=C(CCC)[C@@H](NC(=O)c1ccc(C(F)(F)F)cc1)c1ccccc1", "z-score": -1.59}
{"smiles": "COc1ccc(NN2C(C(O)c3cc(OC)c(OC)c(OC)c3)C=CC3C(=O)N(C4CCCCC4)C(=O)C32)cc1", "note": "(stereo not given)", "z-score": 1.17}
{"smiles": "C#CCCCON=C1C[C@@H](O)[C@@H](O)[C@@H]2[C@@H]3C(=O)N(Cc4ccc5c(c4)OCO5)C(=O)[C@@H]3CC[C@@H]12", "z-score": -0.61}
{"smiles": "COC(=O)C1=CC(c2ccc(CO)cc2)=CC(c2cccs2)N(Cc2cccc(OC(F)(F)F)c2)C=C1C(=O)OC", "note": "(stereo not given)", "z-score": -0.282}
{"smiles": "O=C1O[C@H](c2ccccc2)[C@H](c2ccccc2)N2[C@H]1[C@@H](C(=O)NC[C@H](O)c1ccccc1)[C@]1(C(=O)Nc3ccc(C#CC4=CCCCC4)cc31)[C@H]2c1ccc(OCCO)cc1", "z-score": -0.674}
{"smiles": "CC[C@H]1C2=C3C(CC[C@H]4C(OC)OC[C@](C)([C@@H]34)N(C(=O)OC(C)(C)C)C2)C(CO)C1CO", "note": "(stereo not given in full)", "z-score": 0.656}
